In all, about 200,000 compounds went through this assay and about 5,100 (2.5%) were called active. The sample holds actives, similar compounds and a random draw of the others, so the mix is not that of the screen.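 How the source made its calls: active means activation above the screen-wide mean activation plus 3 SD (cut at about 130% in these data); inactive means the rest.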

In PubChem BioAssay AID932 (The Scripps Research Institute Molecular Screening Center, 2007) one finds activation (% of control) data, which are given here for 106 compounds.

This assay is described as follows: STAT1 signaling activators, primary screen, cell-based, HTS, luciferase reporter (AID 932).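 Further: raw ratio to IFN-gamma control signal so 100% means no change and 0% no light.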 Particulars: NIH 3T3 STAT1-luciferase reporter, IFN-gamma, luminescence; at 5.5 µM; active compounds read high; 100% = IFN-gamma alone, no compound. (A reporter such as luciferase makes a cellular process visible.)
As to `O=C(Nn1c(SCc2ccc([N+](=O)[O-])cc2)nc2ccccc2c1=O)c1ccc(F)cc1`, the activation (% of control) was 150% (active). Then `Cc1cccc(C(=O)c2cccc(C)c2)c1`, with 103% (inactive). Then `NS(=O)(=O)c1ccc(NC(=S)NNC(=O)c2cccs2)cc1`, with 104% (inactive).

On to `Cc1ccc2cc3cc(C(=O)N4CCCCCC4)oc3nc2c1`, for which the activation (% of control) is 169% (active). Regarding `CCCC(=O)N=c1sc2cccc(F)c2n1C`, the activation (% of control) is 114% (inactive). With `O=C(NCc1ccccc1Cl)c1csc2c1CCCCC2`, the activation (% of control) is 107% (inactive). Then `O=C(OCc1ccccc1F)c1ccc2c(c1)OCCO2`, with 139% (active). With `Cc1ccc(C(=O)N/C(=C\c2cccs2)C(=O)NCCc2ccccn2)cc1C` the figure was 103% (inactive); with `COc1cccc(CNC(=O)CCN2C(=S)NC(C)(C)CC2C)c1` (stereo unspecified), 100% (inactive); with `CS(=O)(=O)c1sc2nc(-c3ccccc3)cc(-c3ccccc3)c2c1N`, 104% (inactive). Consider `COc1ccc(Nc2nc(Cl)nc(NCc3ccco3)n2)cc1`, for which the activation (% of control) was 104% (inactive). Then `Cc1ccc(/C=N/NC(=O)Cn2ccc(C(F)(F)F)n2)o1`, with 94.7% (inactive); and `CN(C)S(=O)(=O)Oc1ccccc1C(=O)Nc1ccccc1Cl`, with 91.9% (inactive); and `O=C(Nc1ccn(Cc2ccccc2)n1)c1n[nH]c([N+](=O)[O-])c1Cl`, with 121% (inactive). `COC(=O)C1=C(N)Oc2c(oc(CO)cc2=O)C1c1c(F)cccc1Cl` (stereo unspecified): the activation (% of control) was 95.5% (inactive).

As for `COc1ccc(CCNC(=O)C(=O)NCc2ccccc2C)cc1OC`, the activation (% of control) was 96.8% (inactive). In the case of `Cc1cccc(S(=O)(=O)CC(=O)Nc2nc(-c3ccccc3)cs2)c1`, the activation (% of control) was 105% (inactive). Then `O=C1Nc2cc(Cl)c(Cl)cc2N(O)N1c1ccccc1Cl`, with 82.7% (inactive). With `CN(C)CCCN1C(=O)CSC1c1ccc([N+](=O)[O-])cc1` (stereo unspecified) the figure was 95% (inactive); with `Cc1noc(C)c1CCC(=O)O`, 95.1% (inactive); with `O=C(CSc1nc2ccccc2[nH]1)c1cccs1`, 136% (active). With `O=C(O)c1ccc(NC(=O)C2CCCCC2)cc1` the figure was 99.3% (inactive); with `Cc1nc(N)c(Br)c(C)c1Br`, 96.7% (inactive); with `Cc1cc(NC(=O)c2cnn3cccnc23)n(-c2ccccc2)n1`, 89.3% (inactive). For the compound `O=C(NCCCn1ccnc1)c1cc(-c2ccccc2)on1`, the activation (% of control) was 161% (active). With `CSc1ccc(/C=N\NC(=O)COc2ccc(Cl)cc2Br)cc1` the figure was 103% (inactive); with `COc1cccc(NC(=O)CN(C)C(C)C(=O)Nc2ccc(C#N)cc2)c1` (stereo unspecified), 90.8% (inactive). Then `COc1ccccc1Cn1c(C)nnc1-c1cnn(C)c1N`, with 93.2% (inactive); and `O=C(CCc1nc2ccccc2c(=O)[nH]1)OCC(=O)c1cccc(Cl)c1`, with 93.7% (inactive). Then `COc1ccc(C2(CNC(=O)Cc3ccc(OC)c(OC)c3)CCCC2)cc1`, with 94.7% (inactive); and `CC(C)OC(=O)Cn1nc(C(F)(F)F)c2c1CCCC2`, with 96.5% (inactive); and `O=C(CSCc1cccs1)N1CCCC1`, with 129% (active). Consider `CC(C)(C)c1ccc(/C=C/C(=O)NC2CCS(=O)(=O)C2)cc1` (stereo unspecified), for which the activation (% of control) was 104% (inactive). With `N#Cc1ccccc1NC(=O)c1cccc(COc2ccc(Cl)cc2Cl)c1` the figure was 132% (active). In the case of `Cc1ccc(NC(=O)Nc2ccccc2)c(Br)c1`, the activation (% of control) is 164% (active). As for `OCC1(CCc2ccccc2)CCN(Cc2ccc3nsnc3c2)CC1`, the activation (% of control) was 100% (inactive). As for `Cc1nn(C)c(C)c1Sc1ccccc1N`, the activation (% of control) was 99.2% (inactive). Regarding `CN(C)c1ccnc2sc3c(=O)n(Cc4ccccc4)cnc3c12`, the activation (% of control) is 78.3% (inactive). Take `COc1ccc(-c2nn(-c3ccccc3)cc2/C=C\C(=O)N2CCOCC2)cc1[N+](=O)[O-]`: the activation (% of control) was 102% (inactive).

With `COC(=O)c1sc(NC(=O)c2ccc(OC)cc2OC)nc1C`, the activation (% of control) was 75.1% (inactive).

In the case of `COc1ccc2nc(NC(=O)[C@@H]3CCCN3C(=O)c3cccs3)sc2c1`, the activation (% of control) is 103% (inactive). In the case of `Cc1ccc(C(=O)NNC(=O)c2cccs2)cc1`, the activation (% of control) is 130% (active).

Regarding `O=C(Cn1c(-c2cncs2)nc2ccccc21)NC1CCCC1`, the activation (% of control) was 103% (inactive). With `COC(=O)c1ccc(NC(=O)c2ccco2)cc1` the figure was 124% (inactive); with `COc1ccc(-c2nc3n(c2Br)CCC3)cc1`, 131% (active); with `CCCC(NC(=O)c1ccco1)c1nc2ccccc2[nH]1` (stereo unspecified), 97.5% (inactive). For `COc1ccc(C(=O)COC(=O)c2ccc3ccccc3n2)cc1`, the activation (% of control) was 103% (inactive). Then `CC(C)(C)C1CCc2c(sc3nc(SCC(N)=O)nc(N)c23)C1` (stereo unspecified), with 123% (inactive). Then `COc1ccc(-c2nn3c(-c4ccccc4)nnc3s2)cc1OC`, with 114% (inactive); and `C=CCC1(CC=C)CCCN1C(=O)CC1C(=O)NCCN1Cc1ccccc1OC` (stereo unspecified), with 98.1% (inactive); and `COc1ccc(-c2csc(NC(=O)COC(=O)c3ccc(Br)o3)n2)cc1`, with 129% (active). With `Cn1c(CNC(=O)c2ccccc2F)nnc1SCc1ccc(F)cc1` the figure was 103% (inactive); with `CCNC(=O)N1c2ccccc2Sc2ccccc21`, 98% (inactive). For the compound `Cc1nonc1NC(=O)CSc1nc2ccccc2cc1C#N`, the activation (% of control) is 117% (inactive). Turning to `O=C(NCCSc1ccccc1)c1ccco1`, the activation (% of control) was 134% (active). Then `CC(=O)c1c(C)[nH]c(C(=O)OCC(=O)NCCC(C)C)c1C`, with 86.3% (inactive); and `Cc1cc(NC(=O)Nc2ccccc2[N+](=O)[O-])no1`, with 114% (inactive); and `CCCCCC(=O)Nc1ccc(S(=O)(=O)Nc2ccc(Cl)nn2)cc1`, with 102% (inactive). With `COc1ccc(/C=N/NC(=O)c2cccc(C(F)(F)F)c2)cc1`, the activation (% of control) is 105% (inactive). With `O=C(Nc1nnc(C2CC2)s1)c1ccccn1` the figure was 129% (active); with `Cc1ccc(NC(=O)CN(C)CC(=O)Nc2cccc(F)c2)cc1[N+](=O)[O-]`, 67.3% (inactive); with `CCc1ccc(NC2Nc3cc(C)nn3S2)cc1` (stereo unspecified), 171% (active). For `CC(C)(C)NC(=O)CN1CCC(NC(=O)C23CC4CC(CC(C4)C2)C3)CC1`, the activation (% of control) is 96.5% (inactive). Regarding `O=C(/C=C\NCC(=O)c1ccccc1)c1ccccc1`, the activation (% of control) was 104% (inactive). With `COc1ccc(C2Nc3ccccc3C(=O)N2c2ccc(Cl)cc2)cc1Cn1cc([N+](=O)[O-])cn1` (stereo unspecified) the figure was 181% (active). With `COCCOCCn1cnc2ccccc21` the figure was 104% (inactive).

For the compound `COc1ccc(/C=N/Nc2nc3ccccc3c(=O)[nH]2)cc1`, the activation (% of control) is 155% (active). Regarding `CCCc1nnc(NC(=O)c2cccs2)s1`, the activation (% of control) was 115% (inactive).

In the case of `CC(C)Cc1cc(C(=O)Nc2cc(Br)ccc2O)no1`, the activation (% of control) was 101% (inactive). As for `CN(Cc1cccc2ncccc12)C(=O)CC1C(=O)NCCN1Cc1ccc(F)cc1` (stereo unspecified), the activation (% of control) is 98.1% (inactive).

For the compound `Cc1nc(N2CCCCC2)sc1C=O`, the activation (% of control) was 96.9% (inactive).

As to `CCCC(=O)Nc1nc2ccc(NC(=O)c3c(F)c(F)c(OC)c(F)c3F)cc2s1`, the activation (% of control) was 102% (inactive). Then `COC(=O)c1sc(NC(=O)c2csc3c2CCCC3)nc1C`, with 149% (active); and `Cc1ccc2nc(SCc3cn4c(C)cc(C)nc4n3)[nH]c2c1`, with 96.4% (inactive). With `NC(=O)c1ccc(CN2CCC(Cc3ccccc3)CC2)cc1` the figure was 98.6% (inactive); with `CCOC(=O)C1CCN(CCC(=O)Nc2cccc(C)c2)CC1`, 98.8% (inactive). Then `O=C(Nc1nc(-c2cccnc2)cs1)c1ccccc1F`, with 141% (active); and `Cc1ccccc1NC(=O)NNC(=O)OC(C)(C)C`, with 103% (inactive).

Take `COc1cc(/C=N/N=C(\N)c2nonc2N)cc(OC)c1OC`: the activation (% of control) is 102% (inactive). `C/C(=N\NC(=O)c1cccc(N2CCCC2=O)c1)c1ccc(N)cc1`: the activation (% of control) is 113% (inactive). With `Cc1ccc(/C=C/C(=O)Nc2ccc([N+](=O)[O-])c(NC(=O)/C=C/c3ccc(C)o3)c2)o1` the figure was 101% (inactive); with `CCc1nnc(NS(=O)(=O)c2ccc(NC(=S)NC(=O)c3cccs3)cc2)s1`, 109% (inactive); with `CC(C)N1CCC(NC(=O)Nc2ccccc2)CC1`, 95.4% (inactive). On to `CCOC(=O)c1sc2nc(SC)nc(-c3ccccc3)c2c1N`, for which the activation (% of control) was 90% (inactive). Turning to `CC(C)C(O)C1CCN(Cc2nc(Cc3ccccc3Cl)no2)CC1` (stereo unspecified), the activation (% of control) was 105% (inactive).

As for `C=CCn1c(C)cc(C2=NNC(=NCC)SC2)c1C`, the activation (% of control) is 15.6% (inactive). With `O=C(CS(=O)(=O)Cc1ccccc1)NCC1CCCO1` (stereo unspecified) the figure was 94.5% (inactive); with `Cc1nc2ccccc2cc1C(=O)N/N=C/c1ccc([N+](=O)[O-])cc1`, 93.6% (inactive). Turning to `Cc1cccc(N(CC(=O)Nc2ccc(-c3nc4ccc(C)cc4s3)cc2)S(C)(=O)=O)c1`, the activation (% of control) is 142% (active). Turning to `Cc1cccc(N=C2NN=C(c3c[nH]c4ccccc34)CS2)c1`, the activation (% of control) is 106% (inactive).

As for `C=CCSc1nc2ccccc2[nH]1`, the activation (% of control) is 109% (inactive). With `Cc1ccc(-c2csc(NC(=O)c3cccs3)n2)cc1` the figure was 123% (inactive).

Take `S=C(c1ccc(-c2ccccc2)o1)N1CCCCC1`: the activation (% of control) is 138% (active). With `COc1ccc(CCNC(=O)c2ccc(CS(=O)(=O)c3ccc(Br)cc3)o2)cc1OC` the figure was 84.6% (inactive); with `CCOc1ccc2nc(NCCNS(=O)(=O)c3ccccc3)c(C#N)cc2c1`, 102% (inactive); with `COc1cccc(CC2(CO)CCCN(CC3=Cc4cc(OC)ccc4OC3)C2)c1` (stereo unspecified), 92% (inactive). With `COc1ccc2c(c1)CCc1c(C(=O)N3CCCC3)noc1-2` the figure was 131% (active). With `O=C1CC(c2cccc(Cl)c2)CC(O)=C1C=Nc1ccccc1` (stereo unspecified) the figure was 99.6% (inactive); with `Cc1nc2nc[nH]n2c(=O)c1C/C=C/c1ccccc1`, 102% (inactive); with `O=C(COC(=O)c1ccccn1)Nc1cccc2ccccc12`, 103% (inactive).

For `Oc1oc(-c2ccccc2Br)nc1/C=N/c1ccccn1`, the activation (% of control) was 131% (active). Regarding `CC(C)(C)NC(=O)NC(=O)COC(=O)Cc1ccc(Cl)cc1Cl`, the activation (% of control) was 103% (inactive). With `COc1ccc(-n2nnnc2-c2nc3ccccc3s2)cc1` the figure was 166% (active); with `Cc1nc2cc(NC(=O)NCc3ccccc3)ccc2o1`, 111% (inactive); with `C=CCNC(=O)COC(=O)c1ccccc1C(=O)N(C)C1CCCCC1`, 95.6% (inactive). Then `CCSc1nc(C)c(CCOc2cccc(C)c2)c(=O)[nH]1`, with 102% (inactive).
